Read-out in experiment [1]: solute carrier (SLC22A6), SLC22A6 (gene 9356)
Nature of the experiment: LTEA_HepaRG_SLC22A6: Life Technologies and Expression Analysis (LTEA) Assay for solute carrier (SLC22A6) using HepaRG (AID 2283653; active = hit-call score of the fitted dose curve at least 0.9, where 1 is the maximum; inactive = score below 0.9). To be noted: mRNA level, 48 h; actives raise or lower the signal. Summed up: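 Read-out is SLC22A6 transcript level by qRT-PCR, normalised to three housekeeping genes and fitted for gain or loss relative to 0.5% DMSO vehicle. Human HepaRG cells received chemicals at up to 100 uM for 48 h.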

Experiment [2] can be described thus: Tanguay_ZF_120hpf_OTIC_legacy: (Legacy) Oregon State University Tanguay Lab 120 Hour Post-fertilization zebrafish Assay for Otic Vesicle Malformation (AID 2283639). In short, it runs like this: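 Wild-type zebrafish larvae, whole-embryo exposure from early stage to 120 hpf at 28C. Binary brightfield scoring of otic vesicle morphology, fitted in the positive direction against the DMSO baseline.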

The nature of experiment [3]: Tanguay_ZF_120hpf_PE_legacy: (Legacy) Oregon State University Tanguay Lab 120 Hour Post-fertilization zebrafish Assay for Pericardial Edema (AID 2283640).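 As to AC50: potency for increased incidence of pericardial edema versus DMSO baseline.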 Summed up: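 Embryos from wild-type 5D adults were staged, then dosed in 0.64% DMSO. They were kept sealed in the dark at 28C until 120 hpf. Pericardial edema was then recorded as present or absent.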
Experiment [4] can be described thus: Tanguay_ZF_120hpf_SOMI_legacy: (Legacy) Oregon State University Tanguay Lab 120 Hour Post-fertilization zebrafish Assay for Somite Malformation (AID 2283647). Summed up: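 Read-out: presence or absence of somite malformation in 120 hpf larvae, gain-of-signal relative to DMSO baseline. Embryos lacked chorion (pronase, 4 hpf) and were exposed statically from 6 hpf at 28C; dead larvae not scored.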

Experiment [5] is described as follows: Tanguay_ZF_120hpf_CFIN_legacy: (Legacy) Oregon State University Tanguay Lab 120 Hour Post-fertilization zebrafish Assay for Caudal Fin Malformation (AID 2283649). In short, it runs like this: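 Binary presence or absence of caudal fin malformation at 120 hpf, read by brightfield microscopy, with DMSO as baseline. Larvae came from 5D wild-type embryos exposed statically from 6 hpf at 28C after pronase dechorionation.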

Experiment [6] can be described thus: Tanguay_ZF_120hpf_PIG_legacy: (Legacy) Oregon State University Tanguay Lab 120 Hour Post-fertilization zebrafish Assay for Pigmentation Malformation (AID 2283650).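 Also: dechorionated Tropical 5D zebrafish embryos exposed singly from 6 to 120 hpf.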 In short, it runs like this: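 Brightfield scoring of pigmentation malformation at 120 hpf, recorded as binary present/absent per larva. Exposure: dechorionated 5D wild-type embryos, one per well, static from 6 hpf at 28C, final DMSO 0.64% (vol/vol). Dead embryos not scored.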

Experiment [7] in a line: Tanguay_ZF_120hpf_CIRC_legacy: (Legacy) Oregon State University Tanguay Lab 120 Hour Post-fertilization zebrafish Assay for Circulatory Malformation (AID 2283651). In short, it runs like this: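 Binary circulatory-malformation call at 120 hpf via brightfield imaging, relative to DMSO controls. Embryos (5D strain, chorion removed) received static, light-shielded exposure at 28C.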

Experiment [8] in a line: Tanguay_ZF_120hpf_BRAI_legacy: (Legacy) Oregon State University Tanguay Lab 120 Hour Post-fertilization zebrafish Assay for Brain Malformation (AID 2283641). Summed up:
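Wild-type 5D larvae, static waterborne exposure to 120 hpf, 28C, 0.64% v/v DMSO. Brightfield scoring of brain defects, binary; dead embryos excluded. Positive ctrl 5uM trimethyltin chloride.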

Experiment [9] can be described thus: Tanguay_ZF_120hpf_JAW_legacy: (Legacy) Oregon State University Tanguay Lab 120 Hour Post-fertilization zebrafish Assay for Jaw Malformation (AID 2283638).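 As to AC50: active means more embryos with jaw malformation than DMSO controls.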 In short, it runs like this:
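Steps: dechorionate 4 hpf embryos (pronase); plate 1/well at 6 hpf; add test chemical, 0.64% DMSO final; seal, cover, hold at 28C statically to 120 hpf; score jaw defect presence/absence microscopically. Dead embryos not scored.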

The nature of experiment [10]: Tanguay_ZF_120hpf_PFIN_legacy: (Legacy) Oregon State University Tanguay Lab 120 Hour Post-fertilization zebrafish Assay for Pectoral Fin Malformation (AID 2283648).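 Also: each larva judged yes or no for fin defect by brightfield with dead larvae skipped.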 Summed up: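 Binary pectoral fin malformation call at 120 hpf by brightfield microscopy; 5D wild-type zebrafish, chorion removed at 4 hpf, one embryo per well from 6 hpf, static exposure at 28C; DMSO (0.64% final) as baseline.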

Structures are written as SMILES. Records with an inconclusive call do not appear. Calls of active or inactive are those of the source. The calls were made as follows, unless noted: active = hit-call score of the fitted dose curve at least 0.9, where 1 is the maximum; inconclusive = response in the unintended direction; inactive = score below 0.9.

The term AC50 denotes the concentration at which the activity in the assay is half-maximal.

For `CC1=C2C[C@H]3[C@@H](CC=C4C[C@@H](O)CC[C@@]43C)[C@@H]2CC[C@]12O[C@@H]1C[C@H](C)CN[C@H]1[C@H]2C`, the result in experiment [1] was inactive.

Turning to `CC(C)(c1ccccc1)c1ccc(O)cc1`, the result in experiment [2], in experiment [3], in experiment [4], in [5], in [6] and in [7] was inactive.

As for `c1cc2ccc3cccc4ccc(c1)c2c34`, the result in [2], in [3], in experiment [8], in [5], in [6] and in experiment [7] was inactive.

In the case of `O=C(O)C(F)(F)C(F)(F)C(F)(F)C(F)(F)C(F)(F)C(F)(F)C(F)(F)C(F)(F)C(F)(F)F`, the compound was called inactive in [9], in experiment [2], in [8], in experiment [4], in experiment [5] and in experiment [6]. The outcome in [7] and in experiment [1] was inactive.

For the compound `COS(=O)(=O)OC`, the call in experiment [9], in experiment [2], in experiment [3], in [4], in experiment [10] and in experiment [6] was inactive. Besides, the compound was called inactive in [7] and in experiment [1].

With `Cc1cccc(C)c1N`, the result in experiment [3], in experiment [5], in experiment [6] and in experiment [7] was inactive.

In the case of `CN(C)c1nc(=O)n(C2CCCCC2)c(=O)n1C`, the compound was classed as inactive in [2], in experiment [3], in experiment [8], in [5] and in [7].

Turning to `CCC(C)(c1ccc(O)cc1)c1ccc(O)cc1`, the AC50 in [9] was 47.3 µM (active); in [3], 43.4 µM (active); in experiment [8], 50.6 µM (active); in experiment [4], 46.4 µM (active); in [10] it was 44.7 µM (active); in [6], 43.2 µM (active). Also, the AC50 in experiment [7] was 42.7 µM (active). The outcome in [5] was inactive.

Consider `COc1ccc(O)c(C(C)(C)C)c1`, for which the compound was classed as inactive in experiment [9], in experiment [3], in experiment [8], in experiment [4], in experiment [10] and in [5]. Further, the compound was classed as inactive in experiment [6].

On to `Clc1ccc(Cl)cc1`, for which the outcome in experiment [9], in experiment [2], in experiment [3], in experiment [4], in [5] and in experiment [6] was inactive. For the same compound, the result in experiment [7] and in experiment [1] was inactive.

As to `O=S(=O)(O)C(F)(F)C(F)(F)C(F)(F)C(F)(F)F`, the compound was classed as inactive in experiment [9] and in experiment [6].

In the case of `Cc1cc(O)ccc1Cl`, the outcome in [9], in experiment [2], in experiment [3], in experiment [10], in experiment [5] and in experiment [6] was inactive. The call in experiment [7] was inactive.

In the case of `O=C(NC(=O)c1cc(F)c(F)cc1Cl)Nc1cc(F)ccc1N1CCC(C(=O)O)CC1`, the result in experiment [9], in experiment [2], in experiment [3], in [4], in experiment [10] and in [5] was inactive. Also, the call in experiment [6] and in [7] was inactive.

Regarding `O=C(O)C(F)(F)C(F)(F)C(F)(F)C(F)(F)C(F)(F)F`, the compound was classed as inactive in [9], in experiment [2], in experiment [3], in [8], in experiment [10] and in experiment [5]. Besides, the call in [6] and in experiment [7] was inactive.

`C[C@]12CCC(=O)C=C1CC[C@@H]1[C@@H]2CC[C@@]2(C)[C@H]1CC[C@]2(C)O`: the outcome in experiment [9], in [2], in [8], in [4], in [5] and in [6] was inactive. The compound was called inactive in [7].

For `ClC(Cl)=C(c1ccc(Cl)cc1)c1ccc(Cl)cc1`, the call in [9], in experiment [3], in [8], in experiment [4], in [10] and in experiment [5] was inactive. The compound was classed as inactive in experiment [7].

As to `C[C@]12CCC(=O)C=C1CC[C@@H]1[C@@H]2CC[C@]2(C)C(=O)CC[C@@H]12`, the AC50 in experiment [9] was 38.3 µM (active); in experiment [3], 36.3 µM (active); in experiment [8] it was 49.8 µM (active); in experiment [10], 35.1 µM (active); in experiment [5], 40.4 µM (active); in experiment [6], 43.9 µM (active). Besides, the outcome in [4] and in [7] was inactive.

Take `CC(c1ccc(O)cc1)(c1ccc(O)cc1)c1ccc(O)cc1`: the call in experiment [9], in experiment [2], in experiment [8], in [4], in experiment [10] and in [5] was inactive. Besides, the compound was classed as inactive in experiment [6] and in experiment [7].

On to `CCCN(CCC)N=O`, for which the outcome in experiment [9], in experiment [3], in [4], in experiment [10], in experiment [5] and in experiment [6] was inactive. The compound was classed as inactive in experiment [7].

Regarding `CCSC(=O)N(CC)C1CCCCC1`, the compound was called inactive in experiment [9], in [2], in experiment [8], in experiment [4], in experiment [10] and in [5]. Besides, the compound was called inactive in experiment [6] and in experiment [7].

As for `CCCCCCCCCC[N+](C)(C)CCCCCCCCCC`, the outcome in experiment [9], in [2], in [3], in [8], in experiment [10] and in [5] was inactive. The compound was called inactive in [7].

With `Oc1ccc(Cl)cc1Cl`, the compound was called inactive in experiment [9], in [2], in [3], in experiment [4], in experiment [10] and in experiment [5]. Besides, the compound was called inactive in experiment [6].

Take `ClC1=C(Cl)[C@]2(Cl)[C@@H]3[C@@H]4C[C@@H]([C@H]5O[C@@H]45)[C@@H]3[C@@]1(Cl)C2(Cl)Cl`: the call in experiment [2], in experiment [3], in [8], in experiment [4] and in experiment [5] was inactive.

Regarding `CCCCCCOC(=O)c1ccccc1C(=O)OCCCCCC`, the call in [9], in experiment [3], in [8], in experiment [4], in experiment [10] and in experiment [6] was inactive. Also, in [7], the compound was classed as inactive.

As to `CC(C)(O)C(=O)Nc1ccc([N+](=O)[O-])c(C(F)(F)F)c1`, the values for the AC50 in [9] and in experiment [3] were 23.1 µM (active) and 23.2 µM (active), respectively. Further, the outcome in experiment [8], in [4], in [10], in experiment [6] and in [7] was inactive.

For `c1ccc(-c2ccccc2)cc1`, the call in experiment [9], in experiment [2], in experiment [3], in experiment [4], in experiment [10] and in experiment [6] was inactive.

In the case of `Clc1ccc(C(c2ccccc2Cl)C(Cl)(Cl)Cl)cc1` (stereo unspecified), the result in experiment [2], in [3], in experiment [8], in experiment [10], in experiment [5] and in [6] was inactive. Moreover, the compound was classed as inactive in experiment [7].

For the compound `CCOP(=S)(OCC)SCSC(C)(C)C`, the call in [2], in [3], in experiment [8], in [4], in [10] and in [6] was inactive. In addition, in experiment [7], the result was inactive.

`Clc1ccc(C(Cl)(Cl)Cl)cc1`: the compound was classed as inactive in experiment [9], in [3], in [4] and in experiment [6].

In the case of `CCCCCCCCCc1ccc(O)cc1`, the call in experiment [9], in [2], in experiment [3], in experiment [4], in experiment [5] and in experiment [6] was inactive. Moreover, the compound was called inactive in experiment [1].

`C1CC2OC2CC1C1CO1` (stereo unspecified): the outcome in experiment [9], in experiment [2], in experiment [4], in experiment [10], in experiment [5] and in [6] was inactive. The call in [7] was inactive.

For the compound `O=S(=O)(O)C(F)(F)C(F)(F)C(F)(F)C(F)(F)C(F)(F)C(F)(F)F`, the call in experiment [9], in [2], in [4], in experiment [10], in experiment [6] and in experiment [7] was inactive. In addition, in experiment [8], the AC50 was 14.9 µM (active).

Turning to `CC#Cc1cc(C)nc(Nc2ccccc2)n1`, the compound was called inactive in experiment [9], in [8], in experiment [4], in [10], in [5] and in [6]. In experiment [7], the result was inactive.
